In the experiment the target is Lysosomal alpha-glucosidase (Homo sapiens) (UniProt P10253). The experiment in a line: Confirmation of Inhibitors and Activators of Human alpha-Glucosidase From Spleen Homogenate.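 For potency: fluorescence of 4-methylumbelliferone released from a fluorogenic glucopyranoside substrate at pH 5.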 Particulars: alpha-glucosidase enzyme activity; series mostly up to 60.5 µM. In short, it runs like this:
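Compounds titrated against spleen-homogenate alpha-glucosidase, pH 5.0, 1 mM 4-MU-glucoside substrate, 37 C for 40 min. Fluorescence after pH 10 stop, normalised to no-enzyme and enzyme controls; Hill-equation AC50.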

Inconclusive results are not listed. Entries that show only a call come without a potency. The source made the active and inactive calls. Calls come from the whole dose curve; as a rule, active = well fitted curve in either direction with a large enough effect; inconclusive = small, poorly fitted or top-dose-only effect; inactive = no such curve, though single readings can be large or run the other way.
Potency is the fitted concentration of half-maximal effect.

Take `CC1CCc2nc(-c3cc4c(ccc5ccccc54)oc3=O)sc2C1` (stereo unspecified): the Potency entry is “inactive”.

Regarding `CCc1sc(-c2cc3ccccc3oc2=O)nc1-c1cc(C)ccc1C`, the Potency is 31.6 µM (active).

For `CNc1ncnc2c1ncn2[C@H]1C[C@H](OP(=O)(O)O)[C@@H](COP(=O)(O)O)O1`, the Potency result was “inactive”.

For the compound `COC(=O)c1ccc(CSc2cc(C)c3cccc(C)c3n2)o1`, the Potency result is “inactive”.

As for `CCCN1CNc2c(c(=O)[nH]c(=S)n2CCc2ccc(C)cc2)C1`, the Potency is 25.1 µM (active).

Consider `O=S(=O)(c1ccccc1Br)N1CCOCC1`, for which the Potency result was “inactive”.

`CCC(C)N1CNc2c(c(=O)[nH]c(=S)n2-c2cccc(C)c2)C1` (stereo unspecified): the Potency result is “inactive”.

For the compound `CC1OC(OC2C(CO)OC(OC3C(CO)OC(O)C(O)C3O)C(O)C2O)C(O)C(O)C1NC1C=C(CO)C(O)C(O)C1O` (stereo unspecified), the Potency entry is “inactive”.

As to `O=C1Cc2cc(S(=O)(=O)N3CCN(c4ccc(CO)cc4)CC3)ccc2N1`, the Potency is 25.9 µM [inhibitor] (active).

For the compound `O=C(Nc1ccc(OCC(=O)N2CCN(S(=O)(=O)c3ccccc3)CC2)cc1)c1ccco1`, the Potency result was “inactive”.

On to `Clc1ccc(-c2ccnc(Oc3cc(Cl)ccc3Cl)n2)cc1`, for which the Potency result was “inactive”.

In the case of `COc1ccc(OC)c(/C=C/C(=O)N(C)CC(=O)Nc2ccc(C)cc2)c1`, the Potency result was “inactive”.

On to `Cc1ccccc1-n1c(N)cc(=O)[nH]c1=S`, for which the Potency entry was “inactive”.

As for `CC1CCc2c(nc3ncnn3c2N2CCN(c3ccccc3F)CC2)C1` (stereo unspecified), the Potency result is “inactive”.

As to `CCOC(=O)c1c(-c2ccc(-c3ccccc3)cc2)csc1NC(=O)CCN1CCOCC1`, the Potency entry is “inactive”.

For the compound `CN(CCO)S(=O)(=O)c1ccc2c(c1)C(=NN)c1cc(S(=O)(=O)N(C)CCO)ccc1-2`, the Potency entry was “inactive”.

For `O=c1oc2ccc3ccccc3c2cc1-c1nc2c(s1)CCc1ccccc1-2`, the Potency entry was “inactive”.

Consider `Cn1cnc2c(NCc3ccccc3)nc(NCCO)nc21`, for which the Potency result is “inactive”.

Take `Cc1sc(-c2cc3cc(Br)ccc3oc2=O)nc1-c1ccccc1`: the Potency entry was “inactive”.

For `O=S(=O)(c1ccc2nc(-c3ccco3)c(-c3ccco3)nc2c1)N1CCOCC1`, the Potency entry was “inactive”.

For the compound `O=c1oc2ccccc2cc1-c1nc2c(s1)CCc1ccccc1-2`, the Potency entry was “inactive”.

For `O=S(=O)(c1cccc(Cl)c1)N1CCOCC1`, the Potency entry was “inactive”.

Consider `COC(=O)CSc1cc([N+](=O)[O-])ccc1NC(=O)OC`, for which the Potency result is “inactive”.

For the compound `c1ccc(-c2nc3nc4ccccc4nc3n2CC2CCCO2)cc1` (stereo unspecified), the Potency entry was “inactive”.

Consider `CCCCCCc1cc2cc(C(=O)NC)c(=N)oc2cc1O`, for which the Potency entry is “inactive”.

On to `CCCN1CNc2c(c(=O)[nH]c(=S)n2CCc2ccc(Cl)cc2Cl)C1`, for which the Potency is 22.4 µM (active).

With `CN(C)N=C1c2cc(S(=O)(=O)N3CCOCC3)ccc2-c2ccc(S(=O)(=O)N3CCOCC3)cc21`, the Potency result was “inactive”.

As for `Cn1c(=O)c2c(nc(NCc3ccc4c(c3)OCO4)n2Cc2ccc(F)cc2)n(C)c1=O`, the Potency result was “inactive”.

Take `CCN(CC)S(=O)(=O)c1ccc2c(c1)C(=NNc1ccccc1)c1cc(S(=O)(=O)N(CC)CC)ccc1-2`: the Potency result was “inactive”.

As to `O=Cc1ccc(N2CCN(S(=O)(=O)c3ccc4c(c3)CC(=O)N4)CC2)cc1`, the Potency was 4.61 µM [inhibitor] (active).

In the case of `O=C1Cc2cc(S(=O)(=O)N3CCN(c4cccc(C(F)(F)F)c4)CC3)ccc2N1`, the Potency is 18.8 µM [inhibitor] (active).

For `CCCc1cc(-c2nc(N)ncc2-c2ccc3c(c2)OCCCO3)c(O)cc1OC`, the Potency entry is “inactive”.

Consider `CC(C)NCC(O)COc1cccc2[nH]ccc12` (stereo unspecified), for which the Potency entry is “inactive”.

On to `N#C/C(=C\c1cc(O)c(O)c(O)c1)C(N)=O`, for which the Potency entry was “inactive”.

In the case of `Nc1cccc(S(=O)(=O)N2CCOCC2)c1`, the Potency result was “inactive”.

For the compound `Cc1cccn2c(=O)c3cc(C#N)c(=NC(=O)c4cccs4)n(CCCOC(C)C)c3nc12`, the Potency entry was “inactive”.

The record behind these values is PubChem BioAssay AID2113 (National Center for Advancing Translational Sciences (NCATS), 2009).
